We go through 23 compounds from PubChem BioAssay.

The structures appear in SMILES notation. Active and inactive are the calls of the source.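 Rule for the calls: active = calcium signal rise above buffer-control mean plus 5 SD in both duplicates, and also a hit in the primary screen; inactive = the rest.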

The experiment deals with Short transient receptor potential channel 4 (Mus musculus) (UniProt Q9QUQ5). In words: calcium flux activators in TRPC4/5HT1a cells, counter-screen for TRPC4 activator project, cell-based, second counter screen, HEK293 TRPC4/5HT1a, Fluo-4 (AID 434977).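 For activation: plate controls were assay buffer for no effect and maximal serotonin response for full effect.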 Conditions: Fluo-4 calcium flux, at 10 µM; active compounds read high. For orientation: Calcium flux is commonly read through the fluorescence of an indicator in the cells.
As for `Cc1ccc2c(C)c(C(=O)N(Cc3cccs3)C3CCS(=O)(=O)C3)oc2c1` (stereo not drawn), the outcome was inactive.
Still for that read-out and setting: then `CCN1CCN(c2c(Cl)cccc2NC(=O)c2ccc3nsnc3c2)CC1`, with “inactive”.
Regarding `O=C(C1CCCN(Cc2ccncc2)C1)N1CCc2ccccc2C1` (stereo not drawn), the activation is 84.2% (active).
For `CCN(c1ccccc1)S(=O)(=O)c1ccc(C(=O)N(CCCN(C)C)c2nc3cc4c(cc3s2)OCO4)cc1`, the result was inactive.
Consider `CC1CCCN(CCCNC(=O)c2ccc3c(c2)N(Cc2ccccc2F)C(=O)c2ccccc2S3(=O)=O)C1` (stereo not drawn), for which the activation is 24.4% (active).
Regarding `O=C(Nc1nnc(-c2ccccc2Cl)o1)c1nc2ccccc2s1`, the activation was 91.4% (active).
Consider `COc1ccc(C(=O)NC(=S)NNC(=O)CCc2ccccc2)cc1`, for which the activation is 61.1% (active).
For the compound `Cc1cc(-c2nn(-c3ccccc3F)cc2CNCCc2cnc[nH]2)c(C)s1`, the activation is 39.8% (active).
Still for that read-out and setting: then `Cc1ccc(C(=O)NC(=S)NNC(=O)c2ccccc2)cc1`, with 72.6% (active); and `Cc1csc2c(N3CCN(C(=O)NC(C)(C)C)CC3)ncnc12`, with 36.7% (active).
`COC(=O)[C@@]1(Cc2ccc(F)cc2)[C@H]2c3cc(C(=O)N(C)C)n(CCc4ccccn4)c3C[C@H]2CN1C(=O)c1ccccc1`: the result was inactive.
Regarding `CN(CCc1ccccn1)C(=O)CC1C(=O)NCCN1Cc1ccccc1C(F)(F)F` (stereo not drawn), the activation is 50.4% (active).
On the same count and under the same terms, for `COc1cc(/C=C/C(=O)c2ccc3c(c2)OCO3)cc(Cl)c1O` the value was 69.2% (active); for `CCn1c(N2CCN(C(=O)Nc3ccc(F)cc3)CC2)nc2ccccc21`, 28.1% (active).
As to `O=S(=O)(c1ccccc1)c1nnn2c1nc(NC1CCN(Cc3ccccc3)CC1)c1cc(Cl)ccc12`, the outcome was inactive.
Regarding `CCOC(=O)c1oc2ccc(OC)cc2c1NC(=O)CN1CCN(C)CC1`, the activation is 12.8% (active).
Still for that read-out and setting: then `C=CCn1c(CCNC(=O)C(C)(C)C)nc2ccccc21`, with 30.7% (active).
For `CCOC(=O)C1(CCOc2ccccc2)CCN(Cc2ccc3c(c2)OCCO3)CC1`, the outcome was inactive.
On to `Cc1cc(C)n(-c2nc(SCCN(C)C)c3c4c(sc3n2)CCCC4)n1`, for which the result was inactive.
Consider `COc1cc(OC)cc(C(=O)NC2CCCN(Cc3ccc(Cl)cc3)C2)c1` (stereo not drawn), for which the activation was 31.6% (active).
As to `CN(C)C(CNC(=O)CCc1c[nH]c2ccccc12)c1ccccc1` (stereo not drawn), the result was inactive.
Consider `CCCCN(CC)CCCNC(=O)Cn1nc(Cc2ccncc2)c2ccccc2c1=O`, for which the activation was 53.7% (active).
Take `COC(=O)C1=C(C)N(Cc2ccccc2)C(=NCCc2ccccn2)N[C@H]1c1cccc(F)c1`: the activation is 44.2% (active).
